In the supplement of paper PMC11865577:
Structures can show the parent of a compound that is named as a salt.

What was measured:
Assay in all cases: normalised indicator fluorescence (fraction of RNA + indicator signal without compound); higher = less displacement of indicator (weaker competition)
Details in all cases: compound concentration: 5 uM, 30 min
[1] = test system: hsa-mir-191 loop
Method in brief: (§1)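 For the displacement screen, RNA and a TO-PRO-1 or TO-PRO-3 indicator were held in 20 mM phosphate pH 7.0 with 20 mM NaCl and 80 mM KCl in 96-well plates. After adding 0.25 μL of each 1 mM DMSO stock (about 5 uM final) and waiting 30 min, fluorescence was measured on an Infinite 200 PRO with excitation at 485 or 620 nm. Each value is the mean of two independent experiments, expressed as blank-subtracted indicator fluorescence relative to the no-compound RNA-plus-indicator signal.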

[2] = test system: hsa-mir-21 loop
Method in brief: as §1

[3] = test system: hsa-mir-221 loop
Method in brief: as §1

[4] = test system: hsa-mir-374a loop
Method in brief: as §1

[5] = test system: hsa-mir-6850 loop
Method in brief: as §1

[6] = indicator: TO-PRO-1 0.1 uM, RNA concentration: 0.1 uM
[7] = indicator: TO-PRO-3 0.5 uM, RNA concentration: 0.5 uM

| Structure (SMILES) | normalised indicator fluorescence [1, 6] | normalised indicator fluorescence [1, 7] | normalised indicator fluorescence [2, 6] | normalised indicator fluorescence [2, 7] | normalised indicator fluorescence [3, 6] | normalised indicator fluorescence [3, 7] | normalised indicator fluorescence [4, 6] | normalised indicator fluorescence [4, 7] | normalised indicator fluorescence [5, 6] | normalised indicator fluorescence [5, 7] |
| --- | --- | --- | --- | --- | --- | --- | --- | --- | --- | --- |
| Nc1c(Br)cc(Br)cc1CN[C@H]1CC[C@H](O)CC1 [Ambroxol] | 0.949 | 1.04 | 0.88 | 1.17 | 1.04 | 1.02 | 1.16 | 1.12 | 0.965 | 1.06 |
| C1CCN2C[C@@H]3C[C@@H](CN4CCCC[C@@H]34)[C@H]2C1 [(-)-Sparteine sulfate pentahydrate] | 0.913 | 1.02 | 0.863 | 1.2 | 1.09 | 1.06 | 1.14 | 1.14 | 0.921 | 1.05 |
| O=CN1CC/C(=C/c2ccc3c(c2)OCO3)C1=O | 1.04 | 1.04 | 0.922 | 1.01 | 1.03 | 0.986 | 1.1 | 1.08 | 1 | 1.03 |
| CN(C)CCCN1c2ccccc2CCc2ccc(Cl)cc21 [Clomipramine hydrochloride] | 1 | 1.1 | 0.961 | 0.987 | 1.07 | 1.01 | 1.14 | 1.02 | 0.864 | 1.08 |
| CCCC(C(=O)OCCN(CC)CC)(c1ccccc1)c1ccccc1 [Proadifen hydrochloride] | 1.01 | 1.04 | 0.923 | 1 | 1.08 | 1.05 | 1.16 | 1.17 | 0.941 | 1.02 |
| O=c1c(O)c(-c2cc(O)c(O)c(O)c2)oc2cc(O)cc(O)c12 [Myricetin] | 0.403 | 0.684 | 0.387 | 0.742 | 0.505 | 0.659 | 0.543 | 0.424 | 0.604 | 0.969 |
| CC(=O)O[C@H]1C[C@@]2(C)[C@@H](C[C@@H](O)[C@H]3[C@@]4(C)CC[C@@H](O)[C@@H](C)[C@@H]4CC[C@@]32C)/C1=C(\CCC=C(C)C)C(=O)O [Fusidine] | 0.992 | 1.01 | 0.976 | 1.08 | 1.04 | 1.02 | 1.15 | 1.21 | 1.06 | 1.06 |
| C/C1=C/CC[C@H](C)C(=O)C[C@@H](C(C)C)C(=O)C1 [Curdione] | 1.05 | 1.02 | 1.04 | 1.09 | 1.05 | 1.16 | 1.07 | 1.26 | 1.14 | 1.06 |
| COC1=C(OC)C(=O)C(CCCCCCCCCCO)=C(C)C1=O [Idebenone] | 1.04 | 1.05 | 0.937 | 1.04 | 1.02 | 1.04 | 1.04 | 1.03 | 0.917 | 1.02 |
| COC1=C2C[C@@H](C)C[C@H](OC)[C@H](O)[C@@H](C)/C=C(\C)[C@H](OC(N)=O)[C@@H](OC)/C=C\C=C(/C)C(=O)NC(=CC1=O)C2=O [Geldanamycin] | 1.09 | 1.08 | 1.04 | 1.05 | 1.04 | 1.09 | 1.11 | 1.31 | 1.09 | 1.02 |
| CN(C)C[C@@H]1CCn2cc(c3ccccc32)C2=C(C(=O)NC2=O)c2cn(c3ccccc23)CCO1 [Ruboxistaurin hydrochloride] | 1.1 | 1.04 | 0.991 | 1.01 | 1 | 1.12 | 1.03 | 1.24 | 0.894 | 0.897 |
| CCOc1cc(C(=O)N2CCC(N3CCN(C)CC3)CC2)ccc1Nc1ncc2c(n1)N(C1CCCC1)c1ccccc1C(=O)N2C | 1.09 | 1.04 | 0.946 | 1.01 | 1.03 | 1.01 | 1.07 | 1.1 | 0.938 | 1 |
| COc1nc(-c2ccc3c(c2)OCO3)n(-c2ccc(NC(=O)CSc3ccccc3)cc2)n1 [SecinH3] | 1.09 | 1.02 | 0.961 | 1.2 | 1.02 | 1.1 | 1.01 | 1.12 | 1 | 0.992 |
| CC1=NN(c2ccccc2)C(=O)C1 [Edaravone] | 1.06 | 1.11 | 1.07 | 1.04 | 1.05 | 1.04 | 1.06 | 1.12 | 1.05 | 1.05 |
| Fc1ccc(-c2nc3n(c2-c2ccncc2)CCS3)cc1 | 1.08 | 1.08 | 0.993 | 1.02 | 1.07 | 1.13 | 1.09 | 1.18 | 0.947 | 1.04 |
| O=C(Nc1ccc2[nH]nc(-c3ccncc3)c2c1)[C@@H]1CCN(CC(=O)N2CCN(c3ccc(-c4ncccn4)cc3)CC2)C1 | 1.05 | 1.02 | 1.02 | 1 | 1.04 | 1 | 1.09 | 1.16 | 0.931 | 0.89 |
| O=c1cc(-c2ccc(O)c(-c3c(O)cc(O)c4c(=O)cc(-c5ccc(O)cc5)oc34)c2)oc2cc(O)cc(O)c12 [Amentoflavone] | 0.994 | 1.42 | 1.16 | 1.23 | 1.19 | 1.17 | 1.29 | – | 1.07 | 1.03 |
